Most compounds without a hit are left out; they make up all but 2.2% or so of the library.
ID4 SMM: ID4 (human) binding; small molecule microarray, Flag-ID4 binding, fluorescence F/B; actives 1.2% (n = 31,000); calls only; P47928; call rule not given here;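 further: a binder raises fluorescence above local background on the spot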
Target sequence (P47928 whole entry, looked up): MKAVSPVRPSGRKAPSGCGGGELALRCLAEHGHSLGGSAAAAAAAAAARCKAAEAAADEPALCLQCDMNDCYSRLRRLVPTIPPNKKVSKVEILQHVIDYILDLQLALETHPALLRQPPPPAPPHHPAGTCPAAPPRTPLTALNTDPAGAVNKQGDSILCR
mut p53 react: mutant p53 pathway reactivation. SW480 PUMA-promoter luciferase. activation, % at 9.98 µM. actives 1.5% (n = 28,000). AID 624151; in the data active means activation above about 52%
Numbers without * were called inactive.

For CC(=O)Nc1ccc(-c2nnc(SCC(=O)Nc3cc(Cl)cc(Cl)c3)n2C)cc1 the results were ID4 SMM inactive and mut p53 react -3.
Cc1cc(C)cc(NC(=O)CN(c2cc([N+](=O)[O-])ccc2C)S(C)(=O)=O)c1 was read as ID4 SMM inactive and mut p53 react 15.
Cn1c(NCc2ccco2)nc2c1c(=O)n(Cc1ccc(Cl)cc1)c(=O)n2C was read as ID4 SMM inactive and mut p53 react 3.
Screening O=C(COc1ccc(CO)cc1)Nc1ccc(F)cc1 returned ID4 SMM inactive and mut p53 react 23.
Screening CC(C)NC(=O)N(C)C[C@@H]1OCCCC[C@@H](C)Oc2ccc(NC(=O)Nc3ccc(C(F)(F)F)cc3)cc2C(=O)N([C@@H](C)CO)C[C@@H]1C returned ID4 SMM active and mut p53 react -41.
For COc1cc(/C=C/c2ccc(OC)c(OC)c2)c(CC=C(C)C)c(OC)c1 the results were ID4 SMM inactive and mut p53 react 20.
O=C(c1cc2cc(Br)ccc2oc1=O)N1CCN(CCN2C(=O)c3cccc4cccc(c34)C2=O)CC1 was read as ID4 SMM inactive and mut p53 react 65*.

Assay outcomes from PubChem.
